# RTF Ca sens inh: cardiac RTF calcium desensitization; inhibition, % at 7.15 µM; IANBD-labeled cardiac RTF, Ca2+ fluorescence; P19429+P45379; 0.12% of 340,000 active;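 active = inhibition above the mean inhibition of all tested compounds plus 3 SD, cut at about 17% in these data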;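 note: assay run at fixed EC70 calcium of 1.6 mM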
# LANA DNA inh: KSHV C-LANA DNA binding inhibition. 0.078% of 340,000 active. AID 504423. MBP-C-LANA/FAM-LBS DNA binding, fluorescence polarization. inhibition, % at 9 µM;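 active = highest replicate inhibition at or above 60% at 9 µM, even if other replicates fall short; inactive = all replicates below 60% inhibition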
# E coli Lon inh: E. coli protease La inhibition; 0.42% of 360,000 active; purified E. coli Lon protease, fluorescence polarization; P0A9M0; inhibition, % at 7.94 µM; in the data active = inhibition above about 13%, passing the limit was not always enough
# Target sequence (P0A9M0 whole entry, looked up): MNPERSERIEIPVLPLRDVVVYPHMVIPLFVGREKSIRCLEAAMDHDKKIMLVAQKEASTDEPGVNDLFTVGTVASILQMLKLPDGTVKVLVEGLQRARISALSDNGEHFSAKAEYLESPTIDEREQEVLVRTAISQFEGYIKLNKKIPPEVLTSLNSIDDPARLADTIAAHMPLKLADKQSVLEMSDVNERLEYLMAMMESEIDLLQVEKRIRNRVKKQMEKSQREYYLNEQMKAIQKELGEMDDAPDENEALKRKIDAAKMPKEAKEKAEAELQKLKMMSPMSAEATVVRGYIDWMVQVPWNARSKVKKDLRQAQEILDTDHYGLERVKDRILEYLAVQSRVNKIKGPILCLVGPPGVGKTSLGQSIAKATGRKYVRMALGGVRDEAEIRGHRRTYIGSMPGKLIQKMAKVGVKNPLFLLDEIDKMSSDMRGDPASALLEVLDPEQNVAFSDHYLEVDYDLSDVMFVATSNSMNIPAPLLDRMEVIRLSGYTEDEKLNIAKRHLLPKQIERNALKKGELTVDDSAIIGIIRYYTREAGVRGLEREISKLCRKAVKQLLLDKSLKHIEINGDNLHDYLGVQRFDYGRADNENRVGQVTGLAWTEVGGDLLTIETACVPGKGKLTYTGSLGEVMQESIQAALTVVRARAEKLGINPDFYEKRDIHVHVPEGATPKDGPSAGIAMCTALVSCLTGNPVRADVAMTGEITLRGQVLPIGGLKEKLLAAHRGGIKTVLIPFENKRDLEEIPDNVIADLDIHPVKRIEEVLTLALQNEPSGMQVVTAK
# Keap1 Nrf2 FP: Keap1-Nrf2 (human) interaction inhibition; 0.15% of 340,000 active; Q14145; AID 504523; inhibition, % at 9.4 µM; Keap1 Kelch-Nrf2 peptide fluorescence polarization, 1536-well; in the data active = inhibition above about 12%;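 note: human Keap1 Kelch domain with fluorescein labeled Nrf2 9mer peptide probe; higher means more block of Keap1 binding to Nrf2 peptide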
# cardiac RTF act: cardiac RTF calcium sensitization | P19429+P45379 | IANBD-labeled TnC RTF fluorescence at EC20 calcium; 0% EC20 calcium, 100% full calcium | activation, % at 7.2 µM | 0.24% of 340,000 active;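 active = activation above the mean over all tested compounds plus 3 SD, cut at about 30% in these data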;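 note: rise in fluorescence read as greater calcium sensitivity of cardiac thin filaments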
# E coli Lon conf: confirmation of E. coli Lon protease inhibitors; inhibition, % at 7.94 µM; shares compounds with E coli Lon inh; AID 602230; purified E. coli Lon, fluorescence polarization; 31% of 1,400 active; in the data active = inhibition above about 16%
# Numbers stand for hits; . = inactive; / = no result given. Compounds with a hit are over-represented: about 0.82% of the library has one in this group of screens.
SMILES,RTF Ca sens inh,LANA DNA inh,E coli Lon inh,Keap1 Nrf2 FP,cardiac RTF act,E coli Lon conf
Nc1cc2nc[nH]c2cc1N,.,.,18,.,.,.
CCC(=Nc1ccc(N)cc1)C1=C(O)C(C(=O)OC)C(C)(C)CC1=O (stereo unspecified),.,.,20,.,.,.
O=C(c1ccco1)[C@@H]1[C@@H]2C(=O)N(c3ccccc3)C(=O)[C@@H]2C2c3ccccc3C=CN21 (stereo partly specified),.,.,24.0,.,.,33.4
Nc1ccccc1N=Nc1ccccc1N,.,.,49,.,.,40
CC(=O)Nc1nc2n(n1)C(c1ccc(F)cc1)C=C(c1ccccc1)N2 (stereo unspecified),.,.,.,.,.,/
c1ccc(CN2CCC3CC2c2c3cccc2N2CCOCC2)cc1 (stereo unspecified),/,/,.,/,/,/
CCC(=O)NC(c1cc(Cl)c2ccccc2c1O)C1CC1 (stereo unspecified),.,.,21,.,.,.
COCCn1c(SCC(=O)c2cc(C)n(C)c2C)nc2ccccc2c1=O,.,.,15,.,.,.
CC1(C(=O)NCc2cccc3ccccc23)CCN1Cc1cccc2c1OCO2 (stereo unspecified),/,/,.,/,/,/
COc1ccc(CCN2C(=O)CC(N3CCOCC3)C2=O)cc1 (stereo unspecified),.,.,.,.,.,/
CC(NC(=O)c1ccccc1Cl)C1CC2CCC1C2 (stereo unspecified),.,.,17,.,.,.
CC1CCC/C(=C\Nc2ccc(C(=O)O)c(O)c2)C1=O (stereo unspecified),.,.,.,.,.,/
COc1ccc2oc3cc(NCCN(C)C)ccc3c(=O)c2c1,/,/,.,/,/,/
CNc1cncc(-c2ccc(CN3CCOCC3)cc2)n1,/,/,.,/,/,/
CCCCN1C(=O)C(CC(=O)NCCCN(C)C)CC(C(=O)N2CCCCCC2)=C1C (stereo unspecified),/,/,.,/,/,/
O=C1N=C(N2CCN(c3cccc4ccccc34)CC2)S/C1=C/c1cccs1,.,.,.,.,.,/
CCOc1cccc(/C=C(/C#N)c2nc3ccccc3[nH]2)c1OCC(=O)O,.,.,.,.,.,/
O=C(N=C1SC2CS(=O)(=O)CC2N1c1ccccc1)c1cccc([N+](=O)[O-])c1 (stereo unspecified),.,.,.,.,.,/
CCN(CC)c1ccc2cc(C(N)=O)c(=O)oc2c1,.,.,.,.,.,/
CC1CC(=O)c2cnc(NCC3CCCO3)nc2C1 (stereo unspecified),.,.,16,.,.,.
CCCCC1=CC2=C(c3ccco3)C(=O)C(C)(OC(=O)c3ccc(OC)cc3)C(=O)C2=CN1CCCCO (stereo unspecified),.,.,37.2,.,.,.
CS(=O)(=O)Nc1cccc(NC(=O)c2cccc3c(-c4ccc(F)c(F)c4)coc23)c1,/,/,.,/,/,/
NC(=O)c1sc2nc3c(c(-c4ccco4)c2c1N)CCC3,.,.,.,.,.,/
C[C@@H]1COc2cccc(N3CCSCC3)c2S(=O)(=O)N1,/,/,.,/,/,/
O=C(CSc1nc2ccccc2n1CCc1ccccc1)N1CCOCC1,.,.,.,.,.,/
SMILES,RTF Ca sens inh,LANA DNA inh,E coli Lon inh,Keap1 Nrf2 FP,cardiac RTF act,E coli Lon conf
COc1ccc(CCN2C(=O)CC(N3CCN(S(=O)(=O)c4ccccc4)CC3)C2=O)cc1 (stereo unspecified),.,.,12,.,.,.
FC(F)(F)c1ccccc1C1=CC(c2ccccc2)n2ncnc2N1 (stereo unspecified),.,.,.,.,.,/
CC1CCCN(C(=O)CSc2nc3ncccc3[nH]2)C1 (stereo unspecified),.,.,17,.,.,.
C=C(C)C(=O)Oc1ccc(N=Nc2ccc(C)cc2)ccc1=O,/,/,.,/,/,/
Cc1cccc(N2C(=O)C(O)=C(C(=O)c3cccs3)C2c2ccc(F)cc2)n1 (stereo unspecified),.,.,.,.,.,/
CC(=O)C1=C(O)C(=O)N(c2ccc(Br)cn2)C1c1ccc(Br)cc1 (stereo unspecified),.,.,.,.,.,/
O=C1N=C(N2C=CC(=C3C=CNC=C3)C=C2)/C(=C/N=NC(=O)c2ccccc2O)S1,.,.,40.5,.,.,40.6
CN(C)c1cccc(C(=O)NCc2ccccc2Cl)c1,.,.,68,.,.,.
CC1=CC(C)C(C(=O)O)C(C(=O)N2CCN(C)CC2)C1 (stereo unspecified),.,.,.,.,.,/
Cc1ccc(C(=O)NCCc2nnc3ccc(SCC(=O)Nc4nnc(C)s4)nn23)cc1,/,/,.,/,/,/
O=c1[nH]c(NCCO)c(N=Cc2ccccc2)c(=O)[nH]1,.,.,.,.,.,/
CCC(=O)N(Cc1ccc(C)cc1)Cc1cc2cc3c(cc2[nH]c1=O)OCO3,.,.,21,.,.,.
COc1cccc(C(=O)Oc2ccc3ccc(=O)oc3c2)c1,.,.,23.4,.,.,47.1
COc1ccc2[nH]cc(CCNC(=O)CC[C@H]3O[C@@H](n4cc(C)c(=O)[nH]c4=O)C[C@@H]3O)c2c1,.,.,13,.,.,.
O=[N+]([O-])c1ccc(Nc2ccccc2O)c2nonc12,.,.,30,.,.,29
Cc1[nH]c2ccccc2c1C(=O)C(=O)NCc1nnnn1-c1ccc(F)c(F)c1,/,/,.,/,/,/
CCOc1ccc(C2C=C(c3ccc(C)cc3)Nc3nnnn32)cc1 (stereo unspecified),.,.,24,.,54,.
Cn1ccc2c(N3CCCC3)cc3c(c21)C1CCC3O1 (stereo unspecified),/,/,30,/,/,.
CCCCC1=CC2=C(c3ccco3)C(=O)C(C)(OC(=O)c3ccc(OC)cc3)C(=O)C2=CN1CC(C)C (stereo unspecified),.,.,.,.,.,/
Cc1ccc2cccnc2c1NC(=S)NC(=O)c1ccccc1,.,.,19,.,.,.
CC(=O)Nc1cc(-c2cccc(NS(C)(=O)=O)c2)cn2c(-c3ccc(F)c(Cl)c3)cnc12,/,/,.,/,/,/
CC1CC=C2C(C#N)=C(N)C(C#N)(C#N)C(c3cccs3)C2C1 (stereo unspecified),.,.,42,.,.,16
Nc1c(C(=O)N/N=C/c2cccnc2)oc2nc(-c3ccco3)cc(-c3ccco3)c12,/,/,56.4,/,/,.
O=C1c2ccccc2S(=O)(=O)N1CC(O)Cn1ccc2ccccc21 (stereo unspecified),.,.,112,.,.,45
CCCCC(CC)CO (stereo unspecified),.,.,.,.,.,/
SMILES,RTF Ca sens inh,LANA DNA inh,E coli Lon inh,Keap1 Nrf2 FP,cardiac RTF act,E coli Lon conf
CC(=O)Nc1ccc(Nc2ccc3c4c(cc(=O)n3C)-c3ccccc3C(=O)c24)cc1,.,.,33,.,.,52
Cc1ccc(S(=O)(=O)NCc2ccc3c(c2)cc(C)n3C)cc1,.,.,16,.,.,.
Cc1ccc(Cn2c(C(C)Nc3nc(-c4ccc(C)cc4)cs3)nc3cc(Cl)c(Cl)cc32)cc1 (stereo unspecified),.,.,.,.,.,/
C[C@@H]1CCCN1[C@H]1CS(=O)(=O)N[C@@H]1COCc1ccccc1,/,/,.,/,/,/
CCCCC1=CC2=C(c3ccco3)C(=O)C(C)(OC(=O)c3ccc(OC)cc3)C(=O)C2=CN1CC1CC1 (stereo unspecified),.,.,39.2,.,.,20.3
CCOc1ccc(NC(=O)CSC2=NCCN2)cc1,.,.,44.9,.,.,.
C[C@H]1CN([C@@H](C)CO)C(=O)CCCn2nncc2CO[C@H]1CN(C)S(=O)(=O)c1cccc(F)c1,/,/,13.0,/,/,.
O=C(CN1C(=O)NC2(CCCCC2)C1=O)Nc1ccc2[nH]c(=O)[nH]c2c1,.,.,40.1,.,.,.
CNc1c(N)n(Cc2ccccc2)c(=O)[nH]c1=O,.,.,33,.,.,24
CCC12CC1(C(=O)OC)C(=O)N1CCc3c([nH]c4ccccc34)C12 (stereo unspecified),/,/,.,/,/,/

# Source: PubChem (several laboratories)
